# According to PubChem BioAssay (EPA / NIEHS):
# Activity calls are given as the source filed them. How the source made its calls: active means hit-call score of the fitted dose curve at least 0.9, where 1 is the maximum; inactive means score below 0.9.
# Test system: not listed separately
# Assay: ATG_PBREM_CIS: Attagene CIS-FACTORIAL HepG2 Assay for human Phenobarbital-responsive Enhancer Module (PBREM) (AID 2282955)
# Details: HepG2 PBREM cis-reporter, Attagene multiplexed transcription; actives raise or lower the signal
# Summary of the method: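 Cells were transfected with cis-element reporter units and treated for 24 h, after which RNA was extracted and reporter transcripts measured by RT-PCR and capillary electrophoresis.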
row,SMILES,outcome
1,CCCCCCCCCCCC#N,inactive
2,O=C(NC(=O)c1c(F)cccc1F)Nc1ccc(Oc2ccc(C(F)(F)F)cc2Cl)cc1F,inactive
3,CC1CCCC1.[C-]#[O+].[C-]#[O+].[C-]#[O+].[Mn],inactive
4,CC(=O)C=Cc1ccccc1,inactive
5,CCC(=O)c1ccc(Cl)cc1,inactive
6,Nc1ccccc1C(=O)Oc1ccc2ccccc2c1,inactive
7,C=CC(=O)OC,inactive
8,CC(C)CCCCCCCOC(=O)c1ccccc1C(=O)OCCCCCCCC(C)C,inactive
9,N#CCNCC#N,inactive
10,CN1C[C@H](C(=O)N[C@]2(C)O[C@@]3(O)[C@@H]4CCCN4C(=O)[C@H](Cc4ccccc4)N3C2=O)C=C2c3cccc4[nH]cc(c34)C[C@H]21,inactive
11,O=[N+]([O-])C=Cc1ccccc1,inactive
12,Nc1ccc(Cl)c(Cl)c1,inactive
13,CC(O)CN(CC(C)O)CC(C)O (centres undefined),inactive
14,Nc1cc(Cl)cc(Cl)c1,inactive
15,Cc1ccc(C)c2ccccc12,inactive
16,C=CCO,inactive
17,[CH3][Sn]([Cl])([Cl])[Cl],inactive
18,CC(=O)c1cc2c(cc1C)C(C)(C)C(C)CC2(C)C (centres undefined),inactive
19,c1cc(OCC2CO2)ccc1Cc1ccc(OCC2CO2)cc1 (centres undefined),inactive
20,C=CC(=O)OCCCCOC(=O)C=C,inactive
21,c1ccc2c(c1)CCCC2,inactive
22,CCOC(=O)C1OC1(C)c1ccccc1 (centres undefined),inactive
23,[Cl][Sb]([Cl])[Cl],inactive
24,COc1ncc(F)c2nc(S(=O)(=O)Nc3c(F)cccc3F)nn12,inactive
25,CC(C)[C@@H](C(=O)O[C@@H](C#N)c1cccc(Oc2ccccc2)c1)c1ccc(Cl)cc1,inactive
26,C[C@]12CC[C@H]3[C@@H](CC[C@@]45O[C@@H]4C(O)=C(C#N)C[C@]35C)[C@@H]1CC[C@@H]2O,inactive
27,O=[N+]([O-])c1cc([N+](=O)[O-])c2ccccc2c1,inactive
28,O=C(O)C(Br)Br,inactive
29,C=CC(=O)OCCO,inactive
30,CCCCCCCCCCCCCCCC[N+](C)(C)C,inactive

# Target: Paired box protein Pax-6 (Homo sapiens) (UniProt P26367)
# Sequence (P26367 whole entry, looked up): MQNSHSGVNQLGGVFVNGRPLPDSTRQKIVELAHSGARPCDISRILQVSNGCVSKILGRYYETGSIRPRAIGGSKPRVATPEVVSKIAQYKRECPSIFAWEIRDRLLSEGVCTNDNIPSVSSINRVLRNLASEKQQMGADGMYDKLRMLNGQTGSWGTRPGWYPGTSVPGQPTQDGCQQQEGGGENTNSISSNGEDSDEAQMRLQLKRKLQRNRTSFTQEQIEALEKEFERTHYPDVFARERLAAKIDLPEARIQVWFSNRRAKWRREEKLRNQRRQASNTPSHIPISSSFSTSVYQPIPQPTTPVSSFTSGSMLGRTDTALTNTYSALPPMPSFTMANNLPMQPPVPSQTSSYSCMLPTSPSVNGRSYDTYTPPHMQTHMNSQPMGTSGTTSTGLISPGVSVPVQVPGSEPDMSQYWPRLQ
# Assay: ATG_Pax6_CIS: Attagene CIS-FACTORIAL HepG2 Assay for human Paired Box 6 (PAX6) (AID 2282956)
# Details: HepG2 CIS-FACTORIAL PAX6 reporter transcription, RNA readout; actives raise or lower the signal
# Summary of the method: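 Fluorescent RT-PCR products separated by capillary electrophoresis report PAX6-linked promoter mRNA in HepG2 cells 24 h post-dose. Curves fitted bidirectionally, DMSO as negative control.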
SMILES,outcome,AC50
CCCCCCCCCCCC#N,inactive,
O=C(NC(=O)c1c(F)cccc1F)Nc1ccc(Oc2ccc(C(F)(F)F)cc2Cl)cc1F,inactive,
CC1CCCC1.[C-]#[O+].[C-]#[O+].[C-]#[O+].[Mn],inactive,
Nc1ccccc1C(=O)Oc1ccc2ccccc2c1,,46.9 µM (active)
CC(C)CCCCCCCOC(=O)c1ccccc1C(=O)OCCCCCCCC(C)C,inactive,
N#CCNCC#N,inactive,
O=[N+]([O-])C=Cc1ccccc1,,21.1 µM (active)
Nc1ccc(Cl)c(Cl)c1,inactive,
O=C(O)CCl,inactive,
CC(O)CN(CC(C)O)CC(C)O (centres undefined),inactive,
O=[N+]([O-])c1ccc(Cl)cc1,inactive,
Cc1ccc(C)c2ccccc12,inactive,
C=CCO,inactive,
COC(=O)COc1ccc(Cl)cc1Cl,inactive,
CC(=O)c1cc2c(cc1C)C(C)(C)C(C)CC2(C)C (centres undefined),,100 µM (active)
Nc1ccc(-c2ccc(N)c(N)c2)cc1N,inactive,
c1cc(OCC2CO2)ccc1Cc1ccc(OCC2CO2)cc1 (centres undefined),,33.4 µM (active)
C=CC(=O)OCCCCOC(=O)C=C,,52.4 µM (active)
[Cl][Sb]([Cl])[Cl],,133 µM (active)
COc1ncc(F)c2nc(S(=O)(=O)Nc3c(F)cccc3F)nn12,inactive,
CC(C)[C@@H](C(=O)O[C@@H](C#N)c1cccc(Oc2ccccc2)c1)c1ccc(Cl)cc1,inactive,
O=[N+]([O-])c1cc([N+](=O)[O-])c2ccccc2c1,inactive,
O=C(O)C(Br)Br,inactive,
CCCCCCCCCCCCCCCC[N+](C)(C)C,inactive,
